Test results published in PMC11062922 (Nature Chemical Biology, 2023).
Where two headings read alike, the source gives them in different places.

Legend:
AAK1 = system: AAK1; parameters: species or system human, MV4-11 + K-562 + COLO205 + SK-N-BE2 + OVCAR-8; details: read-out: apparent Kd, n = 1
BMP2K = system: BMP2K; parameters: species or system human, MV4-11 + K-562 + COLO205 + SK-N-BE2 + OVCAR-8; details: read-out: apparent Kd, n = 1
CLK1 = system: CLK1; parameters: species or system human, MV4-11 + K-562 + COLO205 + SK-N-BE2 + OVCAR-8; details: read-out: apparent Kd, n = 1
CLK4 = system: CLK4; parameters: species or system human, MV4-11 + K-562 + COLO205 + SK-N-BE2 + OVCAR-8; details: read-out: apparent Kd, n = 1
CSNK2A1;CSNK2A3 = system: CSNK2A1;CSNK2A3; parameters: species or system human, MV4-11 + K-562 + COLO205 + SK-N-BE2 + OVCAR-8; details: read-out: apparent Kd; compound concentrations:100 nM and 1000 nM (sheet 'Samples'); n = 1
CSNK2A2 = system: CSNK2A2; parameters: species or system human, MV4-11 + K-562 + COLO205 + SK-N-BE2 + OVCAR-8; details: read-out: apparent Kd, n = 1
GAK = system: GAK; parameters: species or system human, MV4-11 + K-562 + COLO205 + SK-N-BE2 + OVCAR-8; details: read-out: apparent Kd, n = 1
MELK = system: MELK; parameters: species or system human, MV4-11 + K-562 + COLO205 + SK-N-BE2 + OVCAR-8; details: read-out: apparent Kd; compound concentrations:100 nM and 1000 nM (sheet 'Samples'); n = 1
Q6ZSR9 = Q6ZSR9 (human, UniProt Q6ZSR9); parameters: species or system MV4-11 + K-562 + COLO205 + SK-N-BE2 + OVCAR-8; details: read-out: apparent Kd, n = 1
FLT3 = system: FLT3; parameters: species or system human, MV4-11 + K-562 + COLO205 + SK-N-BE2 + OVCAR-8; details: read-out: apparent Kd, n = 1
GSK3A = system: GSK3A; parameters: species or system human, MV4-11 + K-562 + COLO205 + SK-N-BE2 + OVCAR-8; details: read-out: apparent Kd; compound concentrations: 100 nM and 1000 nM (sheet 'Samples'), CATDS: 2.5871712918447001E-2; n = 1
GSK3B = system: GSK3B; parameters: species or system human, MV4-11 + K-562 + COLO205 + SK-N-BE2 + OVCAR-8; details: read-out: apparent Kd; compound concentrations: 100 nM and 1000 nM (sheet 'Samples'), CATDS: 2.3506229340690101E-2; n = 1
NUAK1 = system: NUAK1; parameters: species or system human, MV4-11 + K-562 + COLO205 + SK-N-BE2 + OVCAR-8; details: read-out: apparent Kd, n = 1
FLT4 = system: FLT4; parameters: species or system human, MV4-11 + K-562 + COLO205 + SK-N-BE2 + OVCAR-8; details: read-out: apparent Kd; compound concentrations:100 nM and 1000 nM (sheet 'Samples'); n = 1
[1] = compound concentrations:100 nM and 1000 nM (sheet 'Samples')

Chain of Q6ZSR9 (Q6ZSR9 whole entry, looked up): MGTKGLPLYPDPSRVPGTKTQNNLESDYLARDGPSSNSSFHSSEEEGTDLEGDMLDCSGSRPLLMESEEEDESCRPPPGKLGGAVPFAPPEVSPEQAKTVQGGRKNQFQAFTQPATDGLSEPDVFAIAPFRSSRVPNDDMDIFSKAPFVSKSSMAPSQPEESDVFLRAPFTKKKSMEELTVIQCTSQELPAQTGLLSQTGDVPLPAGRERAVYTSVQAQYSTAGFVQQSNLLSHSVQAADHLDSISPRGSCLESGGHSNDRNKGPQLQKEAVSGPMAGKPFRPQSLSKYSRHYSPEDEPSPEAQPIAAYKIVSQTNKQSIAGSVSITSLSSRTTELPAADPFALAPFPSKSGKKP

## CN(C)CC(O)COc1ccc(Nc2nccc(-c3cnn4nc(N5CCOCC5)ccc34)n2)cc1 (stereo not drawn) [GW767488X]
AAK1; [1]
  potency estimated from few doses: 23.6 nM
BMP2K; [1]
  potency estimated from few doses: 180 nM
CLK1; [1]
  potency estimated from few doses: 54.1 nM
CLK4; [1]
  potency estimated from few doses: 34.2 nM
CSNK2A1;CSNK2A3
  potency estimated from few doses: 105 nM
CSNK2A2; [1]
  potency estimated from few doses: 57.1 nM
GAK; [1]
  potency estimated from few doses: 378 nM
MELK
  potency estimated from few doses: 1490 nM
Q6ZSR9; [1]
  potency estimated from few doses: 29.6 nM

## FC(F)(F)c1ccc(-c2ncn(CCCN3CCOCC3)c2-c2ccncc2)cc1 [SB-217780]
AAK1; compound concentrations: 100 nM and 1000 nM (sheet 'Samples'), CATDS: 0.194449602003399
  potency estimated from few doses: 1890 nM

## CCN(CC)Cc1ccc(Nc2nccc(-c3cnn4ncccc34)n2)cc1 [GW780056X]
AAK1; compound concentrations: 100 nM and 1000 nM (sheet 'Samples'), CATDS: 2.17265123337868E-2
  potency estimated from few doses: 1010 nM
BMP2K; compound concentrations: 100 nM and 1000 nM (sheet 'Samples'), CATDS: 1.8132469854257299E-2
  potency estimated from few doses: 1950 nM
CLK1; compound concentrations: 100 nM and 1000 nM (sheet 'Samples'), CATDS: 3.2985166948547001E-2
  potency estimated from few doses: 346 nM
CLK4; compound concentrations: 100 nM and 1000 nM (sheet 'Samples'), CATDS: 3.0818268189282499E-2
  potency estimated from few doses: 403 nM
CSNK2A2; compound concentrations: 100 nM and 1000 nM (sheet 'Samples'), CATDS: 1.97839070790959E-2
  potency estimated from few doses: 1380 nM
FLT3; compound concentrations: 100 nM and 1000 nM (sheet 'Samples'), CATDS: 9.2784316233310501E-2
  potency estimated from few doses: 48.8 nM
GSK3A
  potency estimated from few doses: 616 nM
GSK3B
  potency estimated from few doses: 798 nM
NUAK1; compound concentrations: 100 nM and 1000 nM (sheet 'Samples'), CATDS: 0.242637090604084
  potency estimated from few doses: 11.6 nM
Q6ZSR9; compound concentrations: 100 nM and 1000 nM (sheet 'Samples'), CATDS: 2.1989322106712401E-2
  potency estimated from few doses: 971 nM

## CN(C)CCNC(=O)Nc1ccc(N(C)c2ccnc(Nc3ccc(CS(C)(=O)=O)cc3)n2)cc1.Cl [GW830900A]
AAK1; [1]
  potency estimated from few doses: 820 nM
BMP2K; [1]
  potency estimated from few doses: 1220 nM
FLT3; [1]
  potency estimated from few doses: 39.9 nM
FLT4
  potency estimated from few doses: 1240 nM
GAK; [1]
  potency estimated from few doses: 1450 nM
NUAK1; [1]
  potency estimated from few doses: 1750 nM
Q6ZSR9; [1]
  potency estimated from few doses: 939 nM

## Nc1nc(Nc2ccccc2)cc(-c2ccc3c(N)n[nH]c3c2)n1 [GSK2225749A]
AAK1; [1]
  potency estimated from few doses: 130 nM
BMP2K; [1]
  potency estimated from few doses: 554 nM
MELK
  potency estimated from few doses: 823 nM
Q6ZSR9; [1]
  potency estimated from few doses: 125 nM

## CS(=O)(=O)Nc1ccc(-c2ccnc3[nH]ccc23)cc1 [GSK993273A]
AAK1; [1]
  potency estimated from few doses: 1890 nM
BMP2K; [1]
  potency estimated from few doses: 2000 nM
CLK1; [1]
  potency estimated from few doses: 1110 nM
CLK4; [1]
  potency estimated from few doses: 1440 nM
Q6ZSR9; [1]
  potency estimated from few doses: 2010 nM

## CCCc1cc(N2CCCN(C)CC2)nc2sc3c(N)ncnc3c12 [BI00604564]
AAK1; compound concentrations: 100 nM and 1000 nM (sheet 'Samples'), CATDS: 0.13729874027545599
  potency estimated from few doses: 1990 nM
GAK; compound concentrations: 100 nM and 1000 nM (sheet 'Samples'), CATDS: 0.27765104438225702
  potency estimated from few doses: 516 nM
Q6ZSR9; compound concentrations: 100 nM and 1000 nM (sheet 'Samples'), CATDS: 0.16382983501134099
  potency estimated from few doses: 1310 nM
